These entries were drawn from the full list.
aSyn UTR act: Activators via SNCA 5'UTR binding, MLPCN; 300,000 compounds, 7.1% hits; alpha-synuclein 5'UTR reporter, activators screen; activity score, % (tested at 7.5 µM), hits read low; AID 1814, 2009; in the data active means activity score below about -60%
Of the large screens only hits and unclear results are named; the others gave an inactive call.

O=C(N/N=C/c1ccc[nH]1)c1ccc2c(c1)OCO2	aSyn UTR act -92.9
O=C(Nc1cccc(F)c1)Nc1ccccn1	aSyn UTR act -152.7
Clc1ccc(-c2nnc(-c3ccccc3Cl)o2)cc1	aSyn UTR act -82.0
O=C(COc1ccc(Cl)cc1Cl)Nc1ccccc1F	aSyn UTR act -174.5
Fc1ccccc1NC(=S)NCCc1ccccc1	aSyn UTR act -118
Cc1ccc(N/N=C(\C#N)C(=N)N2CCCCCC2)cc1	aSyn UTR act -113.4
O=C(Nc1ccc(-c2nc3ccccc3[nH]2)cc1)C1CCCO1 (stereo not drawn)	none
c1cn2cc(CSC3CCCCC3)nc2s1	aSyn UTR act -130.4
Cc1nc(NC(=O)c2ccc(F)cc2)sc1C(=O)Nc1ccc2c(c1)CCC2	aSyn UTR act -99
OCCN1CCN(CC(O)COc2ccc(C34CC5CC(CC(C5)C3)C4)cc2)CC1 (stereo not drawn)	none
Cc1sc2ncnc(N/N=C/c3cccc(O)c3)c2c1C	aSyn UTR act -75
COc1ccc2cc(/C(C)=N/NC(=O)C3CC3)ccc2c1	aSyn UTR act -135
COc1cc(/C=N/n2cnnc2)ccc1OCCSc1ccc(C)cc1	aSyn UTR act -78.1
COc1cc(NC(=O)c2cccs2)ccc1NC(=O)c1ccco1	aSyn UTR act -148.7
N#Cc1cc(-c2ccccc2)nn1-c1ccccc1	aSyn UTR act -68
O=C(Nc1ccc(Cl)cc1)OCc1cncs1	aSyn UTR act -119
CCOc1ccc(C(=O)O/N=C(\N)c2ccccn2)cc1OCC	aSyn UTR act -102.6
S=C(NCc1ccc(Cl)c(Cl)c1)Nc1ccc2c(c1)OCO2	aSyn UTR act -110
FC(F)(F)c1ccc(N/N=C/c2cccnc2)nc1	aSyn UTR act -115.2
COc1cc(/C=C/C(=O)c2ccc3c(c2)OCCO3)cc(Br)c1OCC(=O)N(C)C	aSyn UTR act -818.7
CCN1CCN(Cc2ccc(NC(=O)Nc3ccccc3OC)cc2)CC1	aSyn UTR act -141
Oc1ccccc1/C=N/Nc1ccccc1	aSyn UTR act -133.2
Cc1ccsc1C(=O)NN=C1CCCCCC1	aSyn UTR act -127
CN(C)c1ccc(/C=N/NC(=S)NCc2ccco2)cc1	aSyn UTR act -127
COc1ccc(N2CCN(Cc3cc(=O)oc4cc(-c5ccccc5)c(O)cc34)CC2)cc1	none
Cc1ccc(COC(=O)c2cc([N+](=O)[O-])ccc2N2CCOCC2)cc1	none
O=C(c1ccc([N+](=O)[O-])cc1)n1nc(-c2ccccc2)nc1NCc1ccccc1	aSyn UTR act -67
COc1cccc(-c2cc(C(=O)Nc3ccc4c(c3)OCO4)no2)c1	aSyn UTR act -66
O=C1NCCN/C1=C\C(=O)c1ccc(Br)cc1	aSyn UTR act -120
O=[N+]([O-])c1ccc(/C=N/n2cnc3ccccc32)s1	none
CC1=CC(C)(C)Nc2ccccc21	none
O=[N+]([O-])c1cc(O)c2ncccc2c1	none
O=C(Nc1ccc2c(c1)OCO2)N1CCN(c2ccccc2Cl)CC1	aSyn UTR act -187
COc1ccc(-c2nnc(SCC(=O)Nc3cccc(Cl)c3)o2)cc1	aSyn UTR act -179.0
Clc1ccc(/C=N/Nc2nnc(-c3ncc[nH]3)c3ccccc23)cc1	aSyn UTR act -169
CC(C)NC(=O)c1ccc2c3n(nc2c1)-c1ccc(Cl)cc1CO3	aSyn UTR act -176
O=C(COc1ccc(Br)cc1Cl)NC(=S)Nc1ccccn1	aSyn UTR act -99.9
COc1cc(NC(=O)COc2ccccc2Cl)ccc1NC(=O)c1cccs1	aSyn UTR act -113
O=C(C1=NN[C@@H]2C(=O)N(c3cccc(F)c3)C(=O)[C@H]12)c1ccc2ccccc2n1	aSyn UTR act -79
O=C(N/N=C/c1c(O)ccc2ccccc12)c1cccnc1	none
COc1cc2c(O)c3c(c(-c4ccc5c(c4)OCO5)c2cc1OC)C(=O)OC3	none
CCOC(=O)C1CCCCN1C(=O)CCc1c(C)nc2ncnn2c1C (stereo not drawn)	none
COc1ccc(COc2cc(-c3cccc(OC)c3)nc3ccc(NC(=O)C(C)C)cc23)cc1	aSyn UTR act -135
COc1ccccc1-c1nnc(SCC(=O)N2CCOCC2)o1	aSyn UTR act -85
CCOC(=O)c1ccc(OS(=O)(=O)c2ccccc2)c(OC)c1	aSyn UTR act -195.4
COc1ccc(-c2cc3nc4c(c(=O)n3[nH]2)CCC4)cc1	aSyn UTR act -158
Cc1cccc(NC(=O)c2ccc(OCC3CCCO3)cc2)c1C (stereo not drawn)	aSyn UTR act -70
Cc1ccc(SCc2cn3ccccc3n2)cc1	aSyn UTR act -97
Brc1ccc(-c2ccc(/C=N/Nc3nc4ccccc4[nH]3)o2)cc1	aSyn UTR act -227
O=C(c1ccc(F)cc1)c1cnc(Nc2ccccc2)s1	aSyn UTR act -161
CCc1ccc(/C=N/NC(=O)c2c[nH]c3ccccc23)s1	aSyn UTR act -132
Cc1ccc(NC(=O)c2ccc(CN3CCc4ccccc4C3)cc2)cc1	aSyn UTR act -101
CCCC(=O)Nc1ccc(NC(=O)c2cccs2)cn1	aSyn UTR act -105
CC(CC(=O)Nc1nc2ccccc2[nH]1)c1ccccc1 (stereo not drawn)	aSyn UTR act -189
CC(C)CC(NC(=O)c1ccc(Cl)cc1)C(=O)OCC(=O)c1ccc2c(c1)NC(=O)CO2 (stereo not drawn)	none
Cc1ccnc(NC(=O)CCNC(=O)c2ccccc2Cl)c1	aSyn UTR act -103
Cc1cc(=O)oc2cc(OCc3cc4c(cc3Cl)OCO4)ccc12	aSyn UTR act -66
COC(=O)c1ccccc1NC(=O)c1ccc2c(c1)CC(C)O2 (stereo not drawn)	aSyn UTR act -65
CCOC(=O)Nc1ccc(Cc2ccncc2)cc1	aSyn UTR act -62.8
Cn1c(-c2ccc(F)cc2)cnc1NCc1ccccc1F	aSyn UTR act -66.1
O=C(CCCN1C(=O)/C(=C/c2ccc3c(c2)OCO3)SC1=S)Nc1ccc(C(=O)O)cc1	none
CC(=O)Nc1sc(N/N=C\c2ccccc2)nc1-c1cccs1	aSyn UTR act -113.9
COC(=O)Cc1csc(Nc2ccccc2Cl)n1	aSyn UTR act -86.1
C/C(=N\NC(=O)c1cccc(Br)c1)c1ccccn1	none
Cc1ccc(C(=O)Nc2cccc(C(=O)N3CCOCC3)c2)cc1	aSyn UTR act -89.1
CC(C)CCn1nc(C(=O)Nc2nc3c(s2)CCCC3)c2ccccc2c1=O	none
Cc1[nH]c2ccccc2c1/C=C/c1nc2ccccc2c(=O)n1CCO	aSyn UTR act -62.3
COc1ccc(-n2c(O)c(/C=N/Nc3nc(C)cc(C)n3)c3ccccc3c2=O)cc1OC	none
Cc1ccc(NC(=O)COC(=O)c2cccc3c2C(=O)c2ccccc2C3=O)c(C)c1	none
COC(=O)c1sc(-c2ccc(C(C)(C)C)cc2)cc1NC(=O)c1ccccc1C(=O)O	aSyn UTR act -67.3
COC(=O)c1ccc(N=NN2CCCCC2)cc1	aSyn UTR act -102
COc1ccc(NC(=S)Nc2ncccc2C)cc1OC	aSyn UTR act -107
Cc1cc(C(=O)N/N=C/c2ccc([N+](=O)[O-])s2)n[nH]1	none
C=C(C)COc1ccc(-c2[nH]ncc2-c2ccc(Br)cc2)c(O)c1	none
O=C(NNC(=S)Nc1ccc(Cl)c(Cl)c1)c1ccccn1	none
FC(F)Oc1ccccc1/C=N/n1cnc2ccccc21	aSyn UTR act -191
Cc1ccccc1C(=O)Nc1nnc(-c2ccco2)s1	none
O=C1/C(=C/c2ccccc2[N+](=O)[O-])COc2ccccc21	aSyn UTR act -114
O=C(Nc1nnc(-c2ccc3c(c2)OCCO3)o1)C1CCCCC1	aSyn UTR act -88
O=C(Nc1ncc([N+](=O)[O-])s1)c1ccco1	aSyn UTR act -98
Cc1c(C(=O)NCC2CCCO2)sc2nc(-c3ccc(F)cc3)cn12 (stereo not drawn)	aSyn UTR act -84
COc1cc(SC)ccc1C(=O)NCC1CCCCC1	aSyn UTR act -67
Nc1ccccc1C#CC(=O)c1ccccc1	aSyn UTR act -90

Screening data: PubChem BioAssay, Broad Institute
